Results taken from PubChem BioAssay AID2551 (National Center for Advancing Translational Sciences (NCATS), 2010).
Among all 310,000 compounds or so, about 17,000 (5.5%) were called active. A call without a number means that no potency is given here. Another 11% or so got no clear call; they are omitted. Only a selection was taken, and actives are over-represented in it overall. Unmarked numbers belong to inactive results. Calls come from the whole dose curve; as a rule, active = well fitted inhibition curve with a large enough effect; inconclusive = small, poorly fitted or top-dose-only effect, or effect the other way; inactive = no such curve, though single readings can be large or run the other way.

target: Nuclear receptor ROR-gamma (Mus musculus) (UniProt P51450); assay: qHTS for inhibitors of ROR gamma transcriptional activity; conditions: Drosophila S2 Gal4-RORgamma UAS-luciferase reporter, 20 h; series mostly up to 53.6 µM; note: nearly all actives have a fitted effect of over 60% in size
Sequence (P51450 whole entry, looked up, the tested form may be a part): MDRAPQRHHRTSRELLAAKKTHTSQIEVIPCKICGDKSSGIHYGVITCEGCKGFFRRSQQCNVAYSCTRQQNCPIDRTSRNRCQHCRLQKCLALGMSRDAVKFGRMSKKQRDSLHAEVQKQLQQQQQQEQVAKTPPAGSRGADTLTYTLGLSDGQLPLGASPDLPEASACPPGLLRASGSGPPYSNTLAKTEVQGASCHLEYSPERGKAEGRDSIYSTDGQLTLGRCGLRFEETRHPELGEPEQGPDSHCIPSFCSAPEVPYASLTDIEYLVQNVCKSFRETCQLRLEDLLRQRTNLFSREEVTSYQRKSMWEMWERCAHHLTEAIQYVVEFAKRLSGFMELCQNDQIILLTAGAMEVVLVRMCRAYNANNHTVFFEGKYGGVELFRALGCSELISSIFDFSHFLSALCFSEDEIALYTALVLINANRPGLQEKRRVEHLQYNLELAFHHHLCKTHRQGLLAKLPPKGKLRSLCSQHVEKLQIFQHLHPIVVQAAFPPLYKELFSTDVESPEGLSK
Method in brief: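 Schneider cells (Drosophila), stable Gal4 DBD–ROR gamma + UAS-luc; 1 hr cmpd preincubation; Cu2+ induction 700 uM final; 20 hr ambient; luminescence.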
Potency is the fitted concentration of half-maximal effect.

| Structure (SMILES) | Potency | activity change, negative = inhibition |
| --- | --- | --- |
| CCOc1cc(/C=C2\SC(N3CCCCC3)=NC2=O)ccc1O | inactive |  |
| O=C(CN1CCCCCC1)Nc1ccc(Cl)cc1F | inactive |  |
| CCn1c(SCC(=O)Nc2nc3ccc(OC)cc3s2)nnc1-c1ccoc1C | inactive |  |
| O=C(Nc1ccccc1Cl)/C(Cl)=C(\Cl)S(=O)c1ccccc1 (centres undefined) | 0.891 µM (active) |  |
| Cc1ccc(/C=N/NC(=O)CNC(=O)COc2ccccc2)o1 | inactive |  |
| O=C(CCS(=O)(=O)c1ccccc1)NC1CCCC1 | inactive |  |
| COc1ccc(CNC(=O)CSc2n[nH]c(N)n2)cc1OC | inactive |  |
| O=C(NC(=S)Nc1ccccc1N1CCCCC1)c1ccc(F)cc1 | 3.98 µM (active) |  |
| CC1CCCCN1S(=O)(=O)c1ccc(C(=O)Nc2nnc(-c3cccs3)o2)cc1 (centres undefined) | 0.0891 µM (active) |  |
| COc1cccc(CSc2nc3nc(C)cc(C)n3n2)c1 | inactive |  |
| O=C(c1ccco1)N1CCN(C(=O)c2cc(-c3ccccc3F)no2)CC1 | inactive |  |
| Cc1cccc(NC(=O)NC(=S)NC(=O)c2ccccc2)c1 | 2.51 µM (active) |  |
| CC1=CC(C)(C)N(C(=O)CSc2nnc(-c3ccccc3)o2)c2ccc(C)cc21 | inactive |  |
| CCN1C(=NCC(C)C)N[C@@H](CCc2ccccc2)[C@H](C(=O)NCC(C)C)[C@H]1C | inactive |  |
| Cn1c(CSCC(=O)Nc2ccccc2)nnc1SCc1ccccc1 | inactive |  |
| CCC(C)c1ccccc1NC(=O)CN(C)CC(=O)Nc1ccccc1SC (centres undefined) | 15.8 µM (active) |  |
| CC(=O)Nc1ccc(NC(=O)CSc2nnnn2-c2ccccc2F)cc1 | inactive |  |
| Cc1ccc(-c2n[nH]c(=S)n2/N=C/c2cc3c(cc2[N+](=O)[O-])OCO3)cc1 | inactive |  |
| O=C(CNC(=O)[C@@H]1Cc2ccccc2CN1)NC1CCCCC1 | inactive |  |
| Cc1ccc(N=Nc2c(C)[nH]n(-c3ccccc3)c2=O)cc1 | inactive |  |
| O=C(CN1CCC(O)(c2cccc(C(F)(F)F)c2)CC1)NCCc1ccccc1 | inactive |  |
| Cc1ccc(C)c(NC(=O)CCC(=O)NNC(=O)c2cccs2)c1 | inactive |  |
| COc1ccccc1-n1c(CNC(=O)c2ccccc2)nnc1SCC(=O)Nc1nnc(C)s1 | inactive |  |

| Structure (SMILES) | Potency | activity change, negative = inhibition |
| --- | --- | --- |
| COc1ccc(CCNC(=S)NC(=O)/C=C/c2ccc(C)cc2)cc1OC | 3.16 µM (active) |  |
| Oc1oc(-c2ccccc2Br)nc1/C=N/c1ccccn1 | 8.91 µM (active) |  |
| CCn1c(=N)n(CC(=O)c2cccc(OC)c2)c2ccccc21 | 6.31 µM (active) |  |
| Cc1cccc2sc(N(CCCN(C)C)C(=O)CCS(=O)(=O)c3ccccc3)nc12 | 10 µM (active) |  |
| CCCCNC(=O)c1cn(CC)c2cc(N3CCN(C(=O)c4ccco4)CC3)c(F)cc2c1=O | inactive |  |
| Cc1cc(=O)cc(C)n1-c1ccc(Cl)c(Cl)c1 | inactive |  |
| CCOc1ccc(C(=O)Nc2ccc(S(=O)(=O)Nc3cc(C)on3)cc2)cc1 | inactive |  |
| COc1ccc(N2CCC(N3CCN(C)C(CCO)C3)CC2)cc1 (centres undefined) | inactive |  |
| CCc1ccccc1NC(=O)c1ccc2snnc2c1 | inactive |  |
| S=C(c1ccccc1)N1CCCC1 | inactive |  |
| Cc1ccc(C)c(C(=O)N2CCC(n3nccc3NC(=O)C3CC3)CC2)c1 | inactive |  |
| COc1ccc(CCN2C(=O)C(C)=C(C)C2=O)cc1OC | inactive |  |
| CCOCC(=O)Nc1cc(OC)c(Cl)cc1OC | inactive |  |
| S=C(Nc1cccc(Cl)c1)Nc1ccc2cn[nH]c2c1 | inactive |  |
| Cc1ccc(C(=O)N/C(=C\c2ccc(F)cc2)C(=O)NCCN2CCOCC2)cc1 | inactive |  |
| Cn1cccc1/C=N/NC(=O)CNc1cccc2ccccc12 | inactive |  |
| O=C(Nc1ccc(Cl)cn1)c1cnn2cccnc12 | inactive |  |
| Cc1cccc(N2C(=O)c3ccc(C(=O)Nc4cccc(C(=O)O)c4)cc3C2=O)c1 | inactive |  |
| c1cnc(N2CCN(c3ccc4ccccc4n3)CC2)nc1 | inactive |  |
| CC(C)=CCN1CCN(Cc2cc3ccccc3[nH]2)CC1CCO (centres undefined) | inactive |  |
| Clc1ccc2nc(CSc3ccccc3)cn2c1 | 14.1 µM (active) |  |
| C#CCOc1ccccc1/C=C1/C(=O)ON=C1C | inactive |  |
| COc1ccc(N(CC(=O)Nc2cccc3ccccc23)S(C)(=O)=O)c(OC)c1 | inactive |  |

| Structure (SMILES) | Potency | activity change, negative = inhibition |
| --- | --- | --- |
| COc1ccc(-c2nnc3n2CCCCC3)cc1 | inactive |  |
| CCc1ccc(-c2nn(-c3ccccc3)cc2CSC(=N)N)cc1 | 11.2 µM (active) |  |
| Cc1ccc(CNC(=O)C2(C(F)(F)F)C/C(=C\Cc3ccccc3)CCCO2)o1 (centres undefined) | inactive |  |
| C=CCNC(=O)c1ccc(C)c(Br)c1 |  | 5.36% [at 0.365 µM] |
| O=C(CCCO)N/N=C/c1cc(Br)ccc1O | 3.98 µM (active) |  |
| CC(=O)CCC(=O)c1ccc2ccccc2c1 | inactive |  |
| Cc1nn(-c2ccccc2)c(Cl)c1/C=N/NC(=O)c1nn(C)cc1[N+](=O)[O-] | inactive |  |
| CCN1C(=NCc2ccc(OC)cc2)N[C@@H](CCc2ccccc2)[C@H](C(=O)NCc2ccc(OC)cc2)[C@H]1C | inactive |  |
| CC1CCCCN1C(=S)NCc1ccccc1 (centres undefined) | inactive |  |
| CC1Cc2ccccc2N1C(=O)c1cc2sccc2n1Cc1ccccc1 (centres undefined) | inactive |  |
| O=c1cc(Cl)c2ccccc2n1-c1ccccc1 | inactive |  |
| Cc1ccc(C(=O)Nc2nnc(-c3cccs3)s2)cc1C | inactive |  |
| COCc1nc2ccccc2n1Cc1ccccc1Br | 6.31 µM (active) |  |
| CCc1ccc(S(=O)(=O)Nc2cc3c(cc2N2CCCCC2)n(C)c(=O)c(=O)n3C)cc1 | inactive |  |
| O=C(NCc1ccc(F)cc1)C1CCN(C(=O)Nc2ccc(F)cc2)CC1 | inactive |  |
| CC(=O)N1CCCc2cc(S(=O)(=O)N3CCCC(C(=O)NCc4ccc(Cl)cc4)C3)ccc21 (centres undefined) | inactive |  |
| CC(=O)NCC(=O)N1CCCC(C(=O)c2ccc3c4c(cccc24)CC3)C1 (centres undefined) | inactive |  |
| CNC(=O)NC(=O)CSc1nnc(-c2ccc(F)cc2)n1CC1CCCO1 (centres undefined) | inactive |  |
| Cc1ccc(NC(=O)COc2ccc(/C=N\NC(=O)c3cccnc3)cc2)cc1C | inactive |  |
| COc1ccc(C2/C(=C(/O)c3ccc4c(c3)CC(C)O4)C(=O)C(=O)N2Cc2ccncc2)cc1 (centres undefined) | inactive |  |
| CC1CC(c2ccccc2)n2nc(NC(=O)c3cccs3)nc2N1 (centres undefined) | 14.1 µM (active) |  |
| Cc1ccc(-c2ccc(/C=N/NC(=O)CN3CCOCC3)o2)cc1[N+](=O)[O-] | inactive |  |
| CCCCNC(=O)CN1C(=O)NC(Cc2ccccc2)(Cc2ccccc2)C1=O | inactive |  |
